Screening results: PubChem BioAssay, The Scripps Research Institute Molecular Screening Center
Compounds with a hit are over-represented: about 2% of the library has one in this group of screens.
CHRM4 agonist – agonists of human muscarinic M4 receptor (CHRM4); P08173; activation, % at 3 µM; actives 0.14% (n = 360,000); CHO-K1 hM4/Gqi5, Fluo-8 calcium fluorescence; vehicle 0%, full acetylcholine response 100%;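 active means activation above the run mean over all test wells plus 3 SD, cut at about 32% in these data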;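 further: peak over basal fluorescence ratio per well then scaled between controls; 0% = DMSO wells and 100% = acetylcholine at EC100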
Target sequence (P08173 whole entry, looked up): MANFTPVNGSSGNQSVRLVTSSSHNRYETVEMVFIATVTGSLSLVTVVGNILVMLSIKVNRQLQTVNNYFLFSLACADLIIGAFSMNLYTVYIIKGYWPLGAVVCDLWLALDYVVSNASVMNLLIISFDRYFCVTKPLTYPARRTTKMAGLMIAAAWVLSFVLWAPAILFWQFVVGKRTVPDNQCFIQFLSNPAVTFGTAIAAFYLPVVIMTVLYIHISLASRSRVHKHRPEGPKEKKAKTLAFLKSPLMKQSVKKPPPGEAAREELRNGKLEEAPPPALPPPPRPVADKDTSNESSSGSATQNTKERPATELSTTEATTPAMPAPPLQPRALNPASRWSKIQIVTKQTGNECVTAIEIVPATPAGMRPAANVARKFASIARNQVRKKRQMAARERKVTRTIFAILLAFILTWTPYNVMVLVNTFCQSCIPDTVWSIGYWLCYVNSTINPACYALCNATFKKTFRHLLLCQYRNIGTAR
CHRM4 PAM – CHRM4 positive allosteric modulation | P08173 | CHO-K1 hM4/Gqi5, Fluo-8 calcium fluorescence, ACh EC20; 0% = ACh EC20, 100% = maximal ACh | activation, % at 3 µM | actives 0.4% (n = 360,000);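 active means activation above its plate's cutoff, the mean activation of sample wells plus 3 SD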
M1 PAM parental – counter-screen for M1 PAMs: effect in parental CHO-K1 cells | ATP EC20, Fluo-8 calcium fluorescence; 0% at ATP EC20, 100% at ATP max | activation, % at 3 µM | actives 0.02% (n = 360,000);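 active means activation above the run cutoff, the mean activation of all test compounds plus 3 SD, cut at about 40% in these data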;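 further: peak over basal fluorescence ratio in a 140 s read after ATP addition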
CHRM4 antagonist – blocks acetylcholine activation of human M4 receptor; actives 0.73% (n = 360,000); P08173; inhibition, % at 3 µM; CHO-hM4 cells, ACh EC80, Fluo-8 calcium fluorescence;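 active means inhibition above its plate's cutoff, the mean inhibition of sample wells plus 3 SD, cut at about 27% in these data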;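 further: 0% = acetylcholine EC80 with DMSO and 100% = DMSO without agonist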
CHO-K1 Ca antag – M1 antagonist counterscreen hit in parental CHO-K1 cells | ATP-induced calcium, Fluo-8 fluorescence | inhibition, % at 3 µM | actives 0.6% (n = 360,000);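 active means inhibition above a per-plate cutoff, the plate's mean sample inhibition plus 3 SD, cut at about 24% in these data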;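 further: 0% = DMSO plus EC80 ATP and 100% = DMSO alone without ATP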
CHO-K1 Ca ag – nonselective activator or artifact in parental CHO-K1 cells; activation, % at 3 µM; actives 0.48% (n = 360,000); Fluo-8 calcium fluorescence; scaled to maximal ATP response, vehicle zero; in the data active means activation above about 15%;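 further: untransfected CHO-K1 host cells lacking M1 receptor as counterscreen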
An asterisk follows results filed as active.

SMILES	CHRM4 agonist	CHRM4 PAM	M1 PAM parental	CHRM4 antagonist	CHO-K1 Ca antag	CHO-K1 Ca ag
S=c1[nH]c2ccccc2n1CCc1ccncc1	2	-3	11	-4	-7	1
O=C(C1CCN(S(=O)(=O)c2cnc[nH]2)CC1)N1CCN(c2ccc([N+](=O)[O-])cc2)CC1	1	14*	18	-9	-11	1
CC(CN(C)C)CN1c2ccccc2CCc2ccccc21 (stereo not drawn)	6	-19	8	87*	8	1
COc1ccc(-c2csc(NC(=O)C3=COCCO3)n2)c(OC)c1	-1	-1	9	-9	-8	0
Cc1nc(-c2nnc(-c3ccccc3)o2)c(C(F)(F)F)o1	13	-20	10	29*	-15	5
Cc1cccc(OCC(=O)Nc2ccncc2)c1	8	-16	8	3	-8	8
CCn1cnc2c1c(=O)n(CC(=O)O)c(=O)n2Cc1ccccc1	0	-3	5	5	-20	0
CCCCCCCOC(=O)C[N+](C)(C)CCOC1CC2CCC1(C)C2(C)C (stereo not drawn)	18	-14	32	12	5	27*
COC(=O)C1=C(C)Nc2nc3ccccc3n2C1c1cc(OC)c(OC)c(OC)c1 (stereo not drawn)	3	-5	20	11	0	17*
CC(C)(C)Nc1nc(Nc2ccc([N+](=O)[O-])cc2)nc(NC(C)(C)C)n1	6	15*	27	20	3	1
CCS(=O)(=O)N1Cc2ccccc2CC1C(=O)Nc1nc(C)cs1 (stereo not drawn)	0	-2	-11	-2	32*	-1
CCc1ccc2[nH]c(=O)c(C(c3nnnn3Cc3ccc(OC)cc3)N3CCOCC3)cc2c1 (stereo not drawn)	2	39*	-5	5	-6	0
COc1ccc(-c2nc3ccccc3n2Cc2ccccc2)cc1	2	-4	-10	-11	19	1
CC1CCCCN1C(=O)CSc1ccc(-c2ccc(F)cc2)nn1 (stereo not drawn)	0	1	16	9	-13	1
CCC(C)(C#CCN1CCCCC1)OCCC#N (stereo not drawn)	0	-16	11	47*	-2	0
C/C(=N\OCc1ccc(C#N)cc1)c1ccc(S(=O)(=O)N(C)C)cc1	19	-13	-7	13	9	15*
Clc1ccc(-c2nnc3c4ccccc4nc(N4CCOCC4)n23)cc1Cl	9	-10	15	-3	0	4
CC(=O)N1CCN(C23CC4CC(CC(C4)C2)C3)CC1	0	-1	4	1	-6	0
CN(c1ccccc1)S(=O)(=O)c1cccc(NC(=O)c2ccc(Cl)c([N+](=O)[O-])c2)c1	23	-16	-15	33*	3	8
N#Cc1ccc(OCC(=O)N2CCc3ccccc32)cc1	4	9	-5	-4	10	0
Cc1csc(NC(=O)c2ccc(Cn3nc(C)c(Br)c3C)o2)n1	22	-10	4	23	14	17*
CC1CN(c2nc3c(c(=O)n(Cc4ccc(Cl)cc4)c(=O)n3C)n2C)CC(C)O1 (stereo not drawn)	1	-3	-8	21	28*	0
O=S(=O)(c1ccccc1)N(CC1CO1)c1ccccc1 (stereo not drawn)	0	0	29	-2	-9	16*
CC(C)c1ccc(NC(=O)N(CCc2nc3ccccc3[nH]2)C2CCCC2)cc1	1	1	11	-2	4	2
COc1ccc(NS(=O)(=O)c2cccc(C(=O)NCC(c3ccccc3OC)N3CCCC3)c2)cc1 (stereo not drawn)	1	-10	8	18	-7	2
SMILES	CHRM4 agonist	CHRM4 PAM	M1 PAM parental	CHRM4 antagonist	CHO-K1 Ca antag	CHO-K1 Ca ag
CC(C)(C)n1nnnc1C(c1ccccc1)N1CCN(C/C=C/c2ccccc2)CC1 (stereo not drawn)	1	-15	16	28*	-14	2
CCN(CC)CC(C)(C)C(=O)/C=C/c1ccc(/C=C/C(=O)C(C)(C)CN(CC)CC)cc1	3	-6	-9	42*	25*	0
CN(C)c1ccc(/C=C/C(=O)c2ccc3c(c2)OCO3)cc1	121*	-21	-6	27*	21	46*
O=C(OC1CC2CC1[C@H]1CCCCN1C2=O)N1CCC(c2ccccc2)CC1 (stereo partly drawn)	2	18	9	-2	-9	2
c1ccc(-c2nnn(C34CC5CC(CC(C5)C3)C4)n2)cc1	-2	0	4	-7	3	1
CCCn1c(=O)c(C(=O)NNC(=O)c2ccccc2Cl)c(O)c2ccccc21	15	-4	-1	3	-12	21*
CCC(C)Sc1cccc(-c2nc3cnccn3c2NC2CCCCC2)c1 (stereo not drawn)	-2	-11	-6	26*	-10	-1
CN1c2ccccc2Oc2nnc(Cl)cc21	0	-6	-16	14	27*	-1
O=C(O)C(c1ccccc1)N1C(=O)/C(=C\c2ccc(O)c(O)c2)SC1=S (stereo not drawn)	35*	-23	-24	15	0	9
CC(C)(C)c1nnc(NS(=O)(=O)c2cc(Cl)ccc2Cl)s1	0	0	-3	4	5	1
CCCCNc1c(-c2ccc(Sc3ccc(OC)cc3)cc2)nc2cc(C)ccn12	4	-13	5	44*	-16	2
Cc1sc2ncn3c(C)nnc3c2c1C	0	19*	14	0	-18	1
CC1CCN(CCCCOc2ccc(Cl)cc2)CC1	2	-16	5	24	-7	7
O=C(Nc1nccs1)c1sc2cc(Cl)ccc2c1Cl	1	25*	22	-12	-12	0
COc1ccc(C2c3cc(OC)c(OC)cc3CCN2C(=O)c2cccc([N+](=O)[O-])c2)cc1OC (stereo not drawn)	1	2	-4	-1	-7	2
CC(C)Cn1c(N)c(C(=O)COC(=O)c2cccc(F)c2)c(=O)n(C)c1=O	9	-10	-3	0	9	6
O=[N+]([O-])c1c(NCCCO)cc(Sc2nc3ccccc3s2)c2nonc12	16	-16	8	75*	19	6
CCC1c2ccc(C)n2CCN1C(=O)Nc1ccc(F)cc1 (stereo not drawn)	2	-4	-7	-4	26*	7
C[C@@H]1CCCCO[C@@H](CN(C)S(=O)(=O)c2ccc(Cl)cc2)[C@@H](C)CN([C@H](C)CO)C(=O)c2cc(N(C)C)ccc2O1	0	18*	-5	-22	-4	0
Cc1ccccc1OCC(=O)NC(=S)Nc1ccc2c3c(cccc13)CC2	0	0	-5	-1	4	-1
CC(=O)NC1(C(F)(F)F)N=C(c2ccccc2)NC1=O (stereo not drawn)	0	-2	8	2	4	0
CCCOc1ccc(CC2CCC(=O)NC2=O)cc1 (stereo not drawn)	0	11	19	-11	-11	-1
CCOC(=O)C(NC(=O)Cc1ccccc1)(Nc1cc(C)on1)C(F)(F)F (stereo not drawn)	0	0	9	2	3	0
CC(=O)c1oc2ccccc2c1NC(=O)CCCN1C(=O)c2ccccc2C1=O	1	9	24	-17	-15	0
